Inconclusive results are not listed. Calls of active or inactive are those of the source. Calls come from the whole dose curve; as a rule, active = well fitted cell-killing curve with a large enough effect; inconclusive = small, poorly fitted or top-dose-only effect, or effect the other way; inactive = no such curve, though single readings can be large or run the other way.
Test: Quantitative High-Throughput drug screen in 47 multiple myeloma cell lines against the NCATS MIPE library collection: OCIMY7_PLB cell viability assay (AID 1918987)
Conditions: OCI-MY7 myeloma viability, CellTiter-Glo ATP, 48 h; series mostly up to 45.8 µM; viability (% of DMSO): at the top concentration
How it was run: (§1)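 Viability after 48 h drug exposure was measured as ATP-dependent luminescence. Cells, 500 per well, sat at 37 °C under 5% CO2; DMSO wells set 100%, media-only wells 0%.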
Note: nearly all actives have a fitted effect of over 65% in size.
Potency is the fitted concentration of half-maximal effect.

SMILES | viability (% of DMSO) | Potency
CCN(CC)C(=O)c1ccc(C2=CC3(CCNCC3)Oc3cccc(O)c32)cc1 | 245% (inactive) | –
CCC(=O)OC1CCC2C3CCC4=CC(=O)CC[C@@]4(C)C3CC[C@]12C (stereo partly specified) | – | 16.6 µM (active)
NC1=NC(=O)N2CC12 (stereo unspecified) | – | 20.9 µM (active)
CCNC(=O)CC1N=C(c2ccc(Cl)cc2)c2cc(OC)ccc2-n2c(C)nnc21 (stereo unspecified) | – | 18.7 µM (active)

Test: Quantitative High-Throughput drug screen in 47 multiple myeloma cell lines against the NCATS MIPE library collection: OCIMY5_PLB cell viability assay (AID 1918988);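 for viability, % of control: 100% = DMSO-treated wells and 0% = wells with media alone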
Conditions: OCI-MY5 myeloma viability, ATP luminescence, 48 h; series mostly up to 45.8 µM; viability, % of control: at the top concentration
How it was run: as §1

SMILES | Potency | viability, % of control
CC(N[C@H]1C[C@H]1c1ccccc1)c1ccc2c(c1)OCCO2 (stereo partly specified) | 2.96 µM (active) | –
CCOC(=O)c1cncn1[C@H](C)c1ccccc1 | – | 157% (inactive)
CC(O)=C(C#N)C(=O)Nc1cc(Br)ccc1Br | 1.66 µM (active) | –
COc1ccc2c(c1)CN(C)CC2c1ccc(Cl)c(Cl)c1 (stereo unspecified) | 11.8 µM (active) | –
c1ccc(CCCN2CCN(CCOC(c3ccccc3)c3ccccc3)CC2)cc1 | 20.9 µM (active) | –
O=C(O)CNC(=O)c1c(O)c2ccccc2n(Cc2ccccc2)c1=O | – | 153% (inactive)
O=C(Oc1ccc([N+](=O)[O-])cc1)N1CCC(C(O)(c2ccc3c(c2)OCO3)c2ccc3c(c2)OCO3)CC1 | – | 130% (inactive)
COc1cc([C@@H]2c3cc4c(cc3[C@@H](O)C3COC(=O)C32)OCO4)cc(OC)c1O (stereo partly specified) | 0.0105 µM (active) | –
CCCN1CCO[C@@H]2c3cc(O)ccc3OC[C@@H]21 | 18.7 µM (active) | –
O=C1C=CC[C@@H]2[C@H]3CCCN4CCC[C@@H](CN12)[C@@H]34 | 2.96 µM (active) | –
CCNC(=O)CC1N=C(c2ccc(Cl)cc2)c2cc(OC)ccc2-n2c(C)nnc21 (stereo unspecified) | 6.62 µM (active) | –
C[C@@H]1CC[C@@]2(OC1)O[C@H]1C[C@H]3[C@@H]4CC=C5C[C@@H](O[C@@H]6O[C@H](CO)[C@@H](O[C@@H]7O[C@@H](C)[C@H](O)[C@@H](O)[C@@H]7O)[C@H](O)[C@@H]6O[C@@H]6O[C@@H](C)[C@H](O)[C@@H](O)[C@@H]6O)CC[C@]5(C)[C@@H]4CC[C@]3(C)[C@@H]1[C@H]2C | 1.66 µM (active) | –

Reference: PubChem BioAssay (NCATS)
